From PMC12350791 come the findings set out here.

EFTUD2, Q15029, sequence (Q15029 whole entry): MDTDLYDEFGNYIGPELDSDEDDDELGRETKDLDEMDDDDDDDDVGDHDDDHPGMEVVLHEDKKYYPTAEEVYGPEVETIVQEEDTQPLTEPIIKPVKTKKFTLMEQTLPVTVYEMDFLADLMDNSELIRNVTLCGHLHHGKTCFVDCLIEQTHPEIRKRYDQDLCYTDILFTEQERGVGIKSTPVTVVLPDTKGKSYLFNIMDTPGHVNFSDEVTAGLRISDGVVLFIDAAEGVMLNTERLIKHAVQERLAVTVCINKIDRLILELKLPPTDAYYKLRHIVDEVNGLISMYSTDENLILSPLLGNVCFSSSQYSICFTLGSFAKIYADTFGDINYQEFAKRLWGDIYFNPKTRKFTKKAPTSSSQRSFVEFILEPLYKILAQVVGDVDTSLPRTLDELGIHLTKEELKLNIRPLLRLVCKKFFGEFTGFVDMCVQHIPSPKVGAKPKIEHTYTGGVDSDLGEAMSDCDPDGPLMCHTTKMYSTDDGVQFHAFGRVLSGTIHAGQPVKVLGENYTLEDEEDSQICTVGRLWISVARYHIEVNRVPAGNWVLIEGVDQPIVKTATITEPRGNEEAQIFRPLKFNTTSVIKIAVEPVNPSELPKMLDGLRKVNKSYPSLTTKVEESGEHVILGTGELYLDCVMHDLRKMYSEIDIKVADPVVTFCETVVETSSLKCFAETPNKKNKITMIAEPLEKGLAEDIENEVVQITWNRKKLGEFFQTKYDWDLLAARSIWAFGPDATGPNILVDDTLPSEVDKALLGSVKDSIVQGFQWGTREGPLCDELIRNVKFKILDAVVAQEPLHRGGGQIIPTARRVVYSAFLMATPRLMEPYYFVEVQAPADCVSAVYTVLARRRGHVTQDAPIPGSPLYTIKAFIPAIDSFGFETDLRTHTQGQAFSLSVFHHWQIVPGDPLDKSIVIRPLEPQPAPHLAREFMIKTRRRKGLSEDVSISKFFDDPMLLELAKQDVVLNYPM
USP39, Q53GS9, sequence (Q53GS9 whole entry): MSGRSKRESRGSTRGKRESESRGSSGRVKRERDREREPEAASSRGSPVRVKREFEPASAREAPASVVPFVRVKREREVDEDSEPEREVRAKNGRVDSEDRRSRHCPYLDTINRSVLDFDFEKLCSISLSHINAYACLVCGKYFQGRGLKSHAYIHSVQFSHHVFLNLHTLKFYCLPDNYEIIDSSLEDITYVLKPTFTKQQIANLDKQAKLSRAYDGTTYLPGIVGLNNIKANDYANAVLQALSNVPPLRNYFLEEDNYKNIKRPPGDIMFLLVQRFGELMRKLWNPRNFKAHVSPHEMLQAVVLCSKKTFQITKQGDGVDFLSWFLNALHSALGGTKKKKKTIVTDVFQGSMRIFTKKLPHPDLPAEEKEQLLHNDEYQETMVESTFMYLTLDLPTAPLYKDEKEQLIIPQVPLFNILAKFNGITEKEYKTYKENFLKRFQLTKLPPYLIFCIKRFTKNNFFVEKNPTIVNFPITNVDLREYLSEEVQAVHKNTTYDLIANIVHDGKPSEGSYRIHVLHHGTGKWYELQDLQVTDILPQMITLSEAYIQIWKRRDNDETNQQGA
PLRG1, O43660, sequence (O43660 whole entry): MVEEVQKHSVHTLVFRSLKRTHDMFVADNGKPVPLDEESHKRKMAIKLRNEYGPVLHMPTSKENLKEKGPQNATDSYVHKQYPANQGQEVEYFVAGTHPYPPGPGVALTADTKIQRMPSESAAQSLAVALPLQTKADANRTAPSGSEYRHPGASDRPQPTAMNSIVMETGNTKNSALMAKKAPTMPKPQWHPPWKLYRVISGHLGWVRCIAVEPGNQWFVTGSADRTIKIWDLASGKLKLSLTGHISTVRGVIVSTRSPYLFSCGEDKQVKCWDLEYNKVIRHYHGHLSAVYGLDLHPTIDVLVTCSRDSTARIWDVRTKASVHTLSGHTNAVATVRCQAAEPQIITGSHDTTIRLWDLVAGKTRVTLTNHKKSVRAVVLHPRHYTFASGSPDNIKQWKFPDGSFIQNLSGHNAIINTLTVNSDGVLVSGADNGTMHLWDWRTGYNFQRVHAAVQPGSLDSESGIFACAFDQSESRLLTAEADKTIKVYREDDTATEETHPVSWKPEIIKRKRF

The target in the test is PRPF8 (UniProt Q6P2Q9). The test is described as follows: cross-linking mass spectrometry. The settings on record: DSBSO, in cells or nuclear extract, not told apart.
Regarding EFTUD2, Q15029, the cross-linked residues result was “K405 - K218”.

On to USP39, Q53GS9, for which the cross-linked residues entry was “K508 - K983”.

In the case of PLRG1, O43660, the cross-linked residues result is “K320 - K666”.
